Records with an inconclusive call do not appear. Where a call stands in place of a potency, no number is given. The source made the active and inactive calls. The call rests on the fitted dose curve; in most records, active means well fitted cell-killing curve with a large enough effect; inconclusive means small, poorly fitted or top-dose-only effect, or effect the other way; inactive means no such curve, though single readings can be large or run the other way.
Test: Quantitative High-Throughput drug screen in 47 multiple myeloma cell lines against the NCATS MIPE library collection: KMS34_JCRB cell viability assay (AID 1918985); further: nearly all actives have a fitted effect of over 40% in size
Conditions: KMS34 myeloma viability, CellTiter-Glo ATP luminescence, 48 h; series mostly up to 45.8 µM
Excerpt: PI: Beverly A. Mock Ph.D.
Laboratory of Cancer Biology and Genetics,
Center for Cancer Research, National Cancer Institute,
National Institute of Health, Bethesda, Maryland
Drug resistance and disease progression are common in multiple myeloma (MM) patients, underscoring the need for new therapeutic combinations. […] We hypothesized that effective combinations would reduce MYC expression and enhance p16 activity. […] These preclinical data identify potentially useful drug combinations for evaluation in drug-resistant MM and reveal potential mechanisms of combined drug sensitivity.
Described herein is the primary MIPE qHTS used to cherrypick compounds. Validated compounds were then further tested for potential synergistic activiy.
[1] Peat TJ, Gaikwad SM, Dubois W, Gyabaah-Kessie N, Zhang S, Gorjifard S, Phyo Z, Andres M, Hughitt VK, Simpson RM, Miller MA, Girvin AT, Taylor A, Williams D, D'Antonio N, Zhang Y, Rajagopalan A, Flietner E, Wilson K, Zhang X, Shinn P, Klumpp-Thomas C, McKnight C, Itkin Z, Chen L, Kazandijian D, Zhang J, Michalowski AM, Simmons JK, Keats J, Thomas CJ, Mock BA. Drug combinations identified by high-throughput screening promote cell cycle transition and upregulate Smad pathways in myeloma. Cancer Lett. 2023 Aug 1;568:216284. doi: 10.1016/j.canlet.2023.216284. Epub 2023 Jun 24. PMID: 37356470; PMCID: PMC10408729.
SEQUENCE No. (e.g., 1, 2, 3, etc.); […] (e.g., Cells, Incubation, Reagent, etc.); VALUE and DESCRIPTION.
1; Cells; 5 uL; white, solid bottom 1536-well Greiner assay plate.
2; Compounds; 23 nL; Kalypsis pin tool (Wako USA) equipped with a 1536-well pin head to transfer to the assay plates.
3; Incubation; 48 hours; 37C incubation.
4; Reagent;5uL; CellTiter Glo (Promega).
5; Detector; 425V; Luminescence; Viewlux PerkinElmer.
NOTES (numbers refer to Sequence numbers above)
1. The cell-based screening methods employed in this study were like those previously published. Briefly, the corresponding myeloma cell lines were screened in 1,536-well plates with 500 cells, 5-uL per well for inhibition of cell viability (assessed by measuring ATP levels with CellTiterGlo).
2. NCATS MIPE 4.0 library of approved and investigational drugs were added using the Kalypsis pin tool. Wells treated with DMSO only for 100% viability and media only for 0% viability were used as controls.
3. The assay plates were covered and incubated for 48 hours in a 37C, 5% CO2 incubator with controlled humidity.
4. After 48 hours, CellTilter-GloTM luminescent substrate mix (Promega) reagent was added to the assay plate and plates we incubated for 5 min at room temperature.
5. Signal was measured as median relative luminescence units on a ViewLux (PerkinElmer) multiplate reader.
[1] Heske CM, Davis MI, Baumgart JT, Wilson K, Gormally MV, Chen L, Zhang X, Ceribelli M, Duveau DY, Guha R, Ferrer M, Arnaldez FI, Ji J, Tran HL, Zhang Y, Mendoza A, Helman LJ, Thomas CJ. Matrix Screen Identifies Synergistic Combination of PARP Inhibitors and Nicotinamide Phosphoribosyltransferase (NAMPT) Inhibitors in Ewing Sarcoma. Clin Cancer Res. 2017 Dec 1;23(23):7301-7311. doi: 10.1158/1078-0432.CCR-17-1121. Epub 2017 Sep 12. PMID: 28899971; PMCID: PMC6636827.
Potency means the concentration at half of the fitted maximal effect.

Compound | Potency
C[C@@]12OC(=O)[C@]1([C@@H](O)[C@@H]1C=CCCC1)NC(=O)[C@H]2CCCl | 10.5 nM (active)
CC(C)(C)[C@]1(O)C[C@@H]2OC(=O)C[C@@]23C(=O)O[C@@H]2OC(=O)[C@H](O)C213 (stereo not given in full) | inactive
COC1=CC(C)=C[C@@H](C)[C@@H](O)[C@@H](C)CC(C)=CC=C[C@H](OC)[C@H]([C@@H](C)[C@@H](O)[C@H](C)[C@@]2(O)C[C@@H](O)[C@H](C)[C@@H](C(C)C)O2)OC1=O | 3 nM (active)
CC[C@@H]1[C@@H](C)O[C@@](O)([C@@H](C)[C@H](O)[C@H](C)[C@H]2OC(=O)C=CC=C[C@@H](C)[C@@H]([C@@H](C)[C@@H](O)[C@H](C)[C@@]3(O)C[C@H](O[C@H]4C[C@H](O)[C@H](O)[C@H](C)O4)[C@H](CC)[C@@H](C)O3)OC(=O)C=CC=C[C@@H]2C)C[C@H]1O[C@H]1C[C@H](O)[C@H](O)[C@H](C)O1 | 935 nM (active)
C[C@@H]1CC[C@@]2(OC1)O[C@H]1C[C@H]3[C@@H]4CC=C5C[C@@H](O[C@@H]6O[C@H](CO)[C@@H](O[C@@H]7O[C@@H](C)[C@H](O)[C@@H](O)[C@@H]7O)[C@H](O)[C@@H]6O[C@@H]6O[C@@H](C)[C@H](O)[C@@H](O)[C@@H]6O)CC[C@]5(C)[C@@H]4CC[C@]3(C)[C@@H]1[C@H]2C | 1870 nM (active)
CC[C@@]1(O)C(=O)OCc2c1cc1n(c2=O)Cc2cc3ccccc3nc2-1 | 209 nM (active)
CN(C)[C@@H]1C(=O)C(C(N)=O)=C(O)[C@@]2(O)C(=O)C3=C(O)c4c(O)cccc4[C@@](C)(O)[C@H]3[C@H](O)[C@@H]12 | 3720 nM (active)
C[C@](O)(COc1ccc(C#N)cc1)C(=O)Nc1ccc(C#N)c(C(F)(F)F)c1 | inactive
CCc1c(C(=O)C(N)=O)c2c(OCC(=O)O)cccc2n1Cc1ccccc1 | inactive
c1ccc(CCCN2CCN(CCOC(c3ccccc3)c3ccccc3)CC2)cc1 | 26400 nM (active)
CC(=Cc1csc(C)n1)[C@@H]1C[C@H]2O[C@]2(C)CCC[C@H](C)[C@@H](O)[C@@H](C)C(=O)C(C)(C)[C@@H](O)CC(=O)O1 | inactive
C[C@]12CC[C@H]3[C@@H](CCC4=CC(=O)CC[C@@]43C)[C@H]1CC[C@H]2O | inactive
O=C1C=CC[C@@H]2[C@H]3CCCN4CCC[C@@H](CN12)[C@@H]34 | inactive
CC(C)(O)C(=O)Nc1ccc([N+](=O)[O-])c(C(F)(F)F)c1 | inactive
O=C(NCC1CCOCC1)c1cnc(Nc2ccc(Cl)cc2Cl)nc1C(F)(F)F | inactive
C[C@@H]1[C@H](O)[C@@H](C)C=CC=CCCC=CC=CC=CC=C[C@H](O[C@H]2O[C@@H](C)[C@H](O)[C@@H](N)[C@@H]2O)CC2O[C@](O)(C[C@@H](O)[C@H](O)CC[C@@H](O)C[C@@H](O)C[C@@H](O)CC(=O)O[C@H]1C)C[C@H](O)[C@H]2C(=O)O | inactive
O=C(O)CNC(=O)c1c(O)c2ccccc2n(Cc2ccccc2)c1=O | inactive
COc1ccc2c(c1)[C@]13CCCCC1C(C2)N(C)CC3 (stereo not given in full) | inactive
O=c1cccc2n1CC1CNC[C@H]2C1 | inactive
CCCC[N+]1(C)[C@H]2CC(OC(=O)[C@H](CO)c3ccccc3)C[C@H]1[C@H]1O[C@H]12 (stereo not given in full) | inactive

Compound | Potency
COC(=O)[C@@H](N)CCCN=C(N)N[N+](=O)[O-] | inactive
C=CCON=C(C[C@H]1O[C@@H]2O[C@]3(C)CC[C@@H]4[C@H](C)CC[C@@H]([C@H]1C)[C@@]24OO3)[C@H]1O[C@@H]2O[C@]3(C)CC[C@H]4[C@H](C)CC[C@@H]([C@@H]1C)[C@@]24OO3 | 264 nM (active)
C[C@@H]1O[C@@H](O[C@@H]2C=C3CC[C@@H]4[C@@H](CC[C@]5(C)[C@H](c6ccc(=O)oc6)CC[C@@]45O)[C@@]3(C)CC2)[C@H](O)[C@H](O)[C@H]1O | 33.2 nM (active)
O=C(Oc1ccc([N+](=O)[O-])cc1)N1CCN(Cc2cccc(Oc3ccccc3)c2)CC1 | inactive
COc1cc([C@@H]2c3cc4c(cc3[C@@H](O)C3COC(=O)C32)OCO4)cc(OC)c1O (stereo not given in full) | 18.7 nM (active)
CSCC[C@@H](NC(=O)[C@@H](Cc1ccccc1)NC(=O)CNC(=O)CNC(=O)[C@@H](N)Cc1ccc(O)cc1)C(=O)O | inactive
CC(C)N(CCNC(=O)CN1CCCC1=O)C(C)C | inactive
N#C[C@H](O[C@@H]1O[C@H](CO[C@@H]2O[C@H](CO)[C@H](O)[C@H](O)[C@H]2O)[C@H](O)[C@H](O)[C@H]1O)c1ccccc1 | 8330 nM (active)
O=C(Nc1ccncc1)C(=O)c1cn(Cc2ccc(Cl)cc2)c2ccccc12 | 46.9 nM (active)
c1ccc2c(CN3CCNCC3)cccc2c1 | inactive
COc1ccc(N(C(=O)Oc2c(C)cccc2C)c2ccnc(Nc3ccc(N4CCN(C)CC4)cc3)n2)c(OC)c1 | 1050 nM (active)
Cc1c(C(=O)c2cccc3ccccc23)c2cccc3c2n1[C@H](CN1CCOCC1)CO3 | 23500 nM (active)
CCN1CCN(C(=O)Cc2ccc(Nc3ncc(F)c(Nc4ccc(C(=O)Nc5ccccc5Cl)cc4)n3)cc2)CC1 | 4180 nM (active)
CC(C)N[C@@H]1CCn2c(=O)[nH]c3cccc(c32)[C@@H]1O | 10500 nM (active)
O=C(Oc1ccc([N+](=O)[O-])cc1)N1CCC(C(O)(c2ccc3c(c2)OCO3)c2ccc3c(c2)OCO3)CC1 | inactive
CO[C@H]1CCC(O[C@H]2C[C@H]([C@]3(C)CC[C@]4(C[C@H](O)[C@@H](C)[C@@H]([C@@H](C)C=C(C)C(=O)[C@H](C)C[C@H](C)C(=O)O)O4)O3)O[C@]3(O[C@@H]([C@H]4O[C@@](O)(CO)[C@H](C)C[C@H]4C)C[C@H]3C)[C@H]2C)O[C@H]1C (stereo not given in full) | 1180 nM (active)
COc1ccc(C(=O)c2c(C)n(CCN3CCOCC3)c3cc(I)ccc23)cc1 | 20900 nM (active)
C[C@]12CC[C@H](O)CC1=CC[C@H]1[C@H]3CCC(=O)[C@@]3(C)CC[C@@H]12 | inactive
COCC1(CO)C(=O)C2CCN1CC2 (stereo not given) | 590 nM (active)
O=S(=O)(F)Cc1ccccc1 | inactive

Reference: PubChem BioAssay (NCATS)
